Experimental findings from PubChem BioAssay AID1851 (National Center for Advancing Translational Sciences (NCATS), 2009) are described below.

The campaign covered roughly 16,000 compounds. About 5,100 (32%) were called active. Not shown: some 25% with an inconclusive outcome. Calls follow the shape of the dose curve; as a rule, active = well fitted curve in the direction sought with a large enough effect; inconclusive = small, poorly fitted or top-dose-only effect, or effect the other way; inactive = no such curve, though single readings can be large or run the other way. Some of the results follow.
% is scaled to controls: 0 for no effect and ±100 for the full control effect.

Cytochrome P450 3A4 (Homo sapiens), sequence (P08684 whole entry, looked up): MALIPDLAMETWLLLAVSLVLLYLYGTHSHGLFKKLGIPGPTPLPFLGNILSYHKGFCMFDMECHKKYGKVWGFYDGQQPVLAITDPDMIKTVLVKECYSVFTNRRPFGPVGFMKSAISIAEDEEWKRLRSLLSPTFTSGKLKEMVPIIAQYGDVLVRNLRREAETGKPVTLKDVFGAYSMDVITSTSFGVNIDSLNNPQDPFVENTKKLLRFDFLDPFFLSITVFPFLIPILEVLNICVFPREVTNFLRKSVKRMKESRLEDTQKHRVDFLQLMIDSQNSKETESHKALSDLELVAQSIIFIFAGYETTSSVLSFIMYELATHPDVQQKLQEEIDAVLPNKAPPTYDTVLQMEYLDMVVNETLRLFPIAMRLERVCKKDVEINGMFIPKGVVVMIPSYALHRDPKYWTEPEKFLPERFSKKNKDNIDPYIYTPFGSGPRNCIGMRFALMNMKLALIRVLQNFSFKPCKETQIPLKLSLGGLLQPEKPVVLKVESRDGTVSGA

This experiment addresses Cytochrome P450 3A4 (Homo sapiens) (UniProt P08684). Nature of the experiment: Cytochrome panel assay with activity outcomes. The settings on record: recombinant CYP, pro-luciferin dealkylation, luminescence, p450-cyp3a4; series mostly up to 57.1 µM; activity, negative = inhibition: at the top concentration.
On to `COc1cc(/C=N/O)cc(Br)c1OCc1cccc(Cl)c1`, for which the AC50 is 14.1 µM (active).
On to `Cc1ccccc1S(=O)(=O)O[C@@H]1NS(=O)(=O)c2ccccc21`, for which the activity, negative = inhibition is -3.69% [at 11.4 µM] (inactive).
The same measure, in the same setting: with `CC(C)C(=O)C(C)(C)CCc1ccccn1` the figure was -11% [at 11.4 µM] (inactive); with `O=C(O)CSc1ccn(Cc2ccccc2)c1`, -1.15% [at 11.4 µM] (inactive).
Regarding `C#CCCCO/N=C1/C[C@@H](O)[C@@H](O)[C@@H]2[C@@H]3C(=O)N(Cc4ccccc4)C(=O)[C@H]3CC[C@H]12`, the concentration at half-maximal activity (AC50) is 3.98 µM (active).
Same read-out and setting: with `CCO/C(C)=N/n1c2nc3ccccc3nc2c2c(=O)n(CC(C)C)c(C)nc21` the figure was 28.2 µM (active).
On the same count and under the same terms, with `CS(=O)(=O)c1ccc(Cn2c3c(c4cc(F)cc(F)c42)CCC[C@H]3CC(=O)O)cc1` the figure was 39.8 µM (active).
As for `N[C@]1(C(=O)O)CCc2cc(P(=O)(O)O)ccc21`, the “activity, negative = inhibition” value is -9.83% (inactive).
In the case of `CCOc1cc(/C=C2/NC(=O)N(CC(=O)Nc3cccc(C)c3)C2=O)ccc1OC`, the AC50 is 1.78 µM (active).
For the compound `O=C(O)C/C(=C\c1ccccc1)C(=O)O`, the activity, negative = inhibition is -16.3% [at 11.4 µM] (inactive).
On the same count and under the same terms, with `CSc1c(-c2ccccc2)nc2ccccc2c1C(=O)O` the figure was 4.08% (inactive); with `COc1cccc(-c2[nH]nc3c2C(c2ccc(C)o2)C(C#N)=C(N)O3)c1` (centres undefined), -27.5% [at 2.29 µM] (inactive).
Still for that read-out and setting: then `NS(=O)(=O)c1cc(Cl)c(Cl)c(S(N)(=O)=O)c1`, with 0.288% [at 25.6 µM] (inactive); and `CC[C@H](Cc1c(I)cc(I)c(N)c1I)C(=O)O`, with -23.4% [at 25.6 µM] (inactive).
The same measure, in the same setting: with `CCN1CCCCC(=N/O)/C(=N/O)CCCC1` the figure was -9.74% [at 11.4 µM] (inactive).
Regarding `Cc1ccnc(N)c1`, the “activity, negative = inhibition” value is -10.5% (inactive).
In the case of `Cc1cccc(NC(=O)N(Cc2nc3ccccc3c(=O)[nH]2)C2CCCC2)c1`, the AC50 is 15.8 µM (active).
As to `CN1C(=O)/C(=N\OC(=O)c2cccc3ccccc23)c2ccccc21`, the AC50 was 28.2 µM (active).
For the compound `COC(=O)C1=C(C)OC(N)=C(C#N)C1c1cc(OC)ccc1OC` (centres undefined), the AC50 was 8.91 µM (active).
The same measure, in the same setting: then `Cc1cnc(NC(=O)CSc2ccc(Cl)cc2)s1`, with 15.8 µM (active).
`Cc1ccc(C2Nc3ccccc3C(=O)N2Cc2ccco2)cc1` (centres undefined): the AC50 was 14.1 µM (active).
For the compound `CCCCn1c(SCC(=O)Nc2nccs2)nc2ccccc2c1=O`, the AC50 was 3.16 µM (active).
In the case of `CC(C)C[C@H](NC(=O)[C@@H](O)[C@H](N)Cc1ccccc1)C(=O)O`, the “activity, negative = inhibition” value is -14.6% (inactive).
Turning to `O=C(C[N+]1(c2ccccc2)CCOCC1)c1ccccc1`, the activity, negative = inhibition was -14.4% [at 11.4 µM] (inactive).
On the same count and under the same terms, then `COc1ccc2nc(NCN3C(=O)c4ccccc4C3=O)sc2c1`, with -27.9% [at 11.4 µM] (inactive); and `CC(CC(=O)O)(CC(=O)O)C(=O)O`, with -8.15% [at 11.4 µM] (inactive).
Same read-out and setting: then `CC(C)[C@H](Sc1nc(N)nc2nc[nH]c12)C(=O)O`, with -2.83% [at 11.4 µM] (inactive).
The same measure, in the same setting: then `Cc1ccc(C)c(OCCCC(C)(C)C(=O)O)c1`, with 5.28% [at 25.6 µM] (inactive).
As to `Cn1nc(C(F)(F)F)c(/C=N/OC(=O)c2ccccc2Cl)c1SCc1ccc(Cl)cc1`, the AC50 is 7.08 µM (active).
For the compound `CCn1ccc(C(=O)Oc2ccc(Cl)cc2)n1`, the “activity, negative = inhibition” value was -12.6% (inactive).
With `CCCCn1cnc2c(cnn2-c2ccc(F)cc2)c1=O`, the “activity, negative = inhibition” value was -2.78% (inactive).
Turning to `CCCOc1ccc(C(=O)CCNc2ccc(C)c(Cl)c2)cc1`, the activity, negative = inhibition is 12.4% [at 2.29 µM] (inactive).
The same measure, in the same setting: then `NC[C@H]1O[C@H](n2cnc3c(N)ncnc32)C[C@@H]1O`, with -10.5% [at 11.4 µM] (inactive).
On to `CC(C)(C)N(NC(=O)Nc1ccc(Cl)c(Cl)c1)C(=O)c1ccccc1`, for which the AC50 is 14.1 µM (active).
As for `Cc1cccc(C)c1NC(=O)C(NC=O)c1ccccc1Cl` (centres undefined), the AC50 is 10 µM (active).
In the case of `CCn1c(SCC(=O)NC2CCCc3ccccc32)nnc1-c1cccs1` (centres undefined), the AC50 is 2.82 µM (active).
On to `Cc1nc2cnc(N3CCNCC3)nc2n(Cc2ccc(F)cc2)c1=O`, for which the AC50 is 15.8 µM (active).
The same measure, in the same setting: then `COc1ccc(C(=O)N2CCC[C@@]3(CCN(c4cccc(-c5ccccc5)c4)C3)C2)cc1`, with 3.16 µM (active); and `CCCC[C@@H]1C[C@H]1C(NC(=O)c1ccco1)c1ccc(Cl)cc1` (some centres undefined), with 7.94 µM (active).
`CC1=C(C(N)=O)C(c2cccs2)n2nc(-c3cccc(Cl)c3)nc2N1` (centres undefined): the AC50 is 12.6 µM (active).
Same read-out and setting: then `c1ccc2nc(-c3ccncc3)ccc2c1`, with 2.82 µM (active); and `NS(=O)(=O)c1cc2c(cc1Cl)NC(CSCc1ccccc1)=NS2(=O)=O`, with 12.6 µM (active).
As for `Nc1nc(Nc2ccccc2)nc2c1ncn2[C@@H]1O[C@@H](CO)[C@H](O)[C@@H]1O`, the “activity, negative = inhibition” value was -3.64% (inactive).
Consider `O=C(Nc1ccccc1)N1CC2(CCN(C(=O)c3ccco3)CC2)C1`, for which the “activity, negative = inhibition” value was 22.3% (inactive).
For `O=C(Nc1ccc(Cl)c(C(F)(F)F)c1)C1CCCN(S(=O)(=O)c2cnc[nH]2)C1` (centres undefined), the AC50 is 0.126 µM (active).
With `CCOC(=O)N/N=C1/C[C@@H](O)[C@@H](O)[C@@H]2[C@@H]3C(=O)N(C(C)(C)C)C(=O)[C@H]3CC[C@@H]12`, the “activity, negative = inhibition” value is -11.7% [at 11.4 µM] (inactive).
Consider `NS(=O)(=O)c1ccc(CCNC(=O)C2CCCN2C(=O)OCc2ccccc2)cc1` (centres undefined), for which the AC50 is 12.6 µM (active).
`Nc1ccc(Sc2cnn(-c3ccccc3)c(=O)c2Cl)cc1`: the AC50 is 8.91 µM (active).
For `CCC1(C)Cc2c(sc3nnn(CC(=O)Nc4cccc5ccccc45)c(=O)c23)CO1` (centres undefined), the AC50 is 10 µM (active).
With `CCCC(C(=O)Nc1nccs1)c1ccccc1` (centres undefined), the AC50 is 12.6 µM (active).
For `CC(C)NC(=O)N1CCCC2(CCN(C(=O)c3cc(C(F)(F)F)cc(C(F)(F)F)c3)CC2)C1`, the AC50 is 25.1 µM (active).
On to `COC(=O)[C@@]1(Cc2ccc(OC)cc2)[C@H]2c3cc(C(=O)N4CCCC4)n(Cc4nc5ccccc5[nH]4)c3C[C@H]2CN1C(=O)c1ccccc1`, for which the AC50 is 2 µM (active).
As to `Oc1cc2c(cc1O)CN(C(=S)NCCc1ccc(Cl)cc1)CCC2`, the AC50 is 3.16 µM (active).
Regarding `COc1ccc(CO/N=C/c2c(C)[nH]c(=O)[nH]c2=O)cc1`, the “activity, negative = inhibition” value was -11.9% (inactive).
Consider `O=c1cc(CO)oc(CN2CCCC2)c1O`, for which the “activity, negative = inhibition” value is -2.41% (inactive).
On the same count and under the same terms, with `CC(C)=NNc1ncnc2nc[nH]c12` the figure was 4.57% [at 11.4 µM] (inactive).
`O=C(O)c1ccc2c3c1cccc3c(=O)n1c3ccccc3nc21`: the “activity, negative = inhibition” value is -14.5% (inactive).
In the case of `Cc1n[nH]c(C)c1S(=O)(=O)N1CCC(C(=O)O)CC1`, the activity, negative = inhibition was 3.15% [at 11.4 µM] (inactive).
Still for that read-out and setting: with `O=[N+]([O-])c1cc(Cc2cc([N+](=O)[O-])c3cccnc3c2O)c(O)c2ncccc12` the figure was -19.6% [at 11.4 µM] (inactive); with `CCN(CC)C(=O)N1CCN(C)CC1`, -0.999% [at 25.6 µM] (inactive).
With `CCOC(=O)C1=C(C)NC(=O)NC1c1ccoc1` (centres undefined), the activity, negative = inhibition is 15% [at 2.29 µM] (inactive).
Same read-out and setting: with `CCc1cccc2c(C=C(C#N)C#N)cn(CC(=O)N3CCCC3)c12` the figure was -15.2% (inactive).
For `CC(C)CO/N=C1/C[C@@H](O)[C@@H](O)[C@@H]2[C@@H]3C(=O)N([C@@H](C)c4ccccc4)C(=O)[C@H]3CC[C@@H]12`, the activity, negative = inhibition is -29.6% [at 11.4 µM] (inactive).
Take `CN(Cc1cc(Cl)cc(Cl)c1O)Cc1c(O)ccc2ccccc12`: the activity, negative = inhibition was -29.5% [at 11.4 µM] (inactive).
`COC(=O)C1=C(N)N(c2ccccc2C(F)(F)F)C2=C(C(=O)CCC2)C1c1ccc2c(c1)OCO2` (centres undefined): the AC50 is 0.316 µM (active).
As to `O=C(Nc1cccnc1)c1ccc2snnc2c1`, the AC50 is 11.2 µM (active).
Same read-out and setting: with `C/C(CCN1CCCc2nc(C)c(C)cc21)=N\OC[C@@H](O)COCc1ccco1` the figure was 3.98 µM (active).
On to `CC(=O)c1c(N=CN(C)C)nc(C)nc1-c1ccccc1`, for which the “activity, negative = inhibition” value is -8.85% (inactive).
Turning to `CC(C)(C)NC(=O)NC(=O)CSc1nnc2ccccn12`, the “activity, negative = inhibition” value is 13.5% (inactive).
Still for that read-out and setting: then `Cc1ccc(NC(=O)c2ccc(NCC3CCCO3)c([N+](=O)[O-])c2)cc1Cl` (centres undefined), with -6.83% [at 11.4 µM] (inactive); and `CC(C)CCN1C(=O)c2ccc(-c3nc4ccccc4c(=O)o3)cc2C1=O`, with -5.78% [at 11.4 µM] (inactive).
Consider `COC(=O)[C@@]1(Cc2ccccc2)[C@@H]2C(=CC(=O)[C@H]2CC(=O)C(=O)N(C)C)CN1C(=O)c1ccccc1`, for which the AC50 is 7.94 µM (active).
Take `O=C(O)Cc1ccc2ocnc2c1`: the “activity, negative = inhibition” value is 10.5% (inactive).
Still for that read-out and setting: then `CC(C)c1ccc(C2C(C#N)=C(N)N3C(=C2C#N)Sc2ccccc23)cc1` (centres undefined), with 15.8% (inactive).
For `O=[N+]([O-])c1cccnc1NCCNc1ncc(C(F)(F)F)cc1Cl`, the AC50 is 12.6 µM (active).
Same read-out and setting: with `COc1cccc([C@@H]2Oc3ccc(OC)cc3/C(=N/OC[C@@H](O)COCc3ccco3)[C@@H]2O)c1` the figure was 3.16 µM (active).
Turning to `CCOC(=O)N1CCN(C(=O)CN(C)S(=O)(=O)c2ccc3c(c2)C(C)(C)C(=O)N3C)CC1`, the “activity, negative = inhibition” value was -22.1% (inactive).
Take `Clc1ccccc1C(Nc1cnccn1)Nc1cnccn1`: the “activity, negative = inhibition” value was -4.71% [at 11.4 µM] (inactive).
Same read-out and setting: with `Cc1nc2sccn2c(=O)c1Cl` the figure was -1.16% (inactive).
`C=CCSc1nc2ccccc2c(=O)n1Cc1ccco1`: the activity, negative = inhibition is -25.8% [at 11.4 µM] (inactive).
Take `c1ccc2c(N3CCNCC3)nc(-c3ccc4c(c3)OCO4)nc2c1`: the AC50 is 7.94 µM (active).
On the same count and under the same terms, then `COC(=O)[C@@]1(Cc2ccccc2)[C@H]2c3cc(C(=O)N4CCCC4)n(Cc4ccsc4Br)c3C[C@H]2CN1C(=O)c1ccccc1`, with 3.98 µM (active).
With `C/C(CCN1CCc2nc(-c3ccccc3)c(-c3ccccc3)cc2C1)=N\O[C@@H](C)c1cn([C@@H]2COC[C@@H]2O)nn1`, the activity, negative = inhibition was -37.3% [at 11.4 µM] (inactive).
On the same count and under the same terms, then `C[C@](N)(C(=O)O)c1ccc(-c2nn[nH]n2)cc1`, with -6.26% (inactive); and `Cc1cccc(N/C(N)=N/c2nc(C)cc(C)n2)c1`, with -11.7% (inactive); and `O=C1c2cccc3c(Cl)ccc(c23)C(=O)N1O`, with -15% [at 11.4 µM] (inactive).
For the compound `CC(CO)(CO)Nc1ncnc2ccccc12`, the “activity, negative = inhibition” value is 4.84% [at 11.4 µM] (inactive).
On the same count and under the same terms, with `O=C(NNc1nc2ccccc2s1)C1CC1` the figure was -5.94% (inactive); with `CCC1CCc2c(c3ccccc3[nH]c2=O)O1` (centres undefined), -20.1% [at 2.29 µM] (inactive).
